Activity change, negative = inhibition, Potency and activity, negative = inhibition data for twelve molecules are collected here from PubChem BioAssay (NCATS).

Where “and” joins values, the source holds several entries; their conditions need not be identical. Equal values may be shown once. Unmarked numbers belong to inactive results. Results filed as inconclusive are left out. Calls of active or inactive are those of the source. Unless noted, calls follow the shape of the dose curve; as a rule, active = well fitted curve in either direction with a large enough effect (not every such curve was filed as active); inconclusive = small, poorly fitted or top-dose-only effect, or another doubt; inactive = flat fitted curve, though single readings scatter.

Test [1] is described as follows: AP1 Signaling Pathway (AID 357). Also: % is scaled to controls: 0 for no effect and ±100 for the full control effect. The note with it: ME-180 AP-1-bla reporter, EGF-induced, beta-lactamase ratio, 5 h. An outline of the steps: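 Read-out was the 460nm/530nm emission ratio (excitation 405nm) after CCF4 loading for 2.5 hours at room temperature. Cells carried an AP-1-driven beta-lactamase reporter, were stimulated with EC50 EGF plus compound for 5 hours, and AC50 values came from titrations.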

Test [2] has as its target Cytochrome P450 1A2 (Homo sapiens) (UniProt P05177). Kind of test: p450-cyp1a2 (AID 410; calls by dose curve; also: potency is read from the fitted curve at half-maximal effect;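 as to Activity change, negative = inhibition: -100% = full effect of reference inhibitor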). The note with it: recombinant CYP1A2, luciferin-ME demethylation, luminescence; series mostly up to 57 µM. The procedure, abridged:
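Read-out is luminescence from luciferin produced by CYP1A2 demethylation of Luciferin-ME (100uM, at Km). Detection reagent stopped the 60 min NADPH-dependent reaction; signals were normalized to 57 uM furafylline.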

Test [3] can be described thus: Stat Signaling Pathway (AID 446).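 Also: ME-180 cervical cancer cells given 40 pM IL-6 alongside compound; SIE-controlled beta-lactamase reporter measured as 460/530 nm FRET emission ratio; % is scaled to controls: 0 for no effect and ±100 for the full control effect.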 The note with it: ME-180 (cervical carcinoma) SIE beta-lactamase reporter, IL-6 stimulated, 5 h. The procedure, abridged:
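Overnight-plated ME-180 cells bearing a STAT Inducible Element beta-lactamase reporter; 5 h co-exposure to compound and 40 pM IL-6; values normalized to 300 pM IL-6 and 125 nM JAK inhibitor controls.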

The target in test [4] is Glucocorticoid receptor (Homo sapiens) (UniProt P04150). Briefly: GR-GFP Redistribution (AID 450;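 active = compounds whose dose series gives a full or clear partial fitted curve of increased nuclear translocation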; also: potency is read from the fitted curve at half-maximal effect). The note with it: U2OS GR-GFP nuclear translocation, laser cytometry, 2 h.
The target in test [5] is Mitogen-activated protein kinase 10 (Mus musculus) (UniProt Q61831). Briefly: JNK3 AlphaScreen Assay (AID 530).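 Also: kinase came from lysate of stimulated human HepG2 cells; signal reports phosphorylation of biotinylated GST-cJun 1-79 at Ser73 with 10 µM ATP; % is scaled to controls: 0 for no effect and ±100 for the full control effect.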 Particulars: JNK3 lysate, c-Jun phosphorylation; series mostly up to 57.1 µM. An outline of the steps:
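HepG2 lysate (IL-1b/TNFa pre-activated) + biotin-GST-cJun 1-79 + anti-pSer73 cJun; cpd titration, 15 min RT; ATP 10 uM start; Tris pH 7.6, MgCl2, DTT, vanadate; beads in EDTA buffer; AlphaScreen.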
In general terms: Bead proximity is the source of the signal in Alpha formats.

For test [6], the target named is Glucocorticoid receptor (Homo sapiens) (UniProt P04150). Briefly: GR-EFC Redistribution (AID 451; calls by dose curve; also: potency is read from the fitted curve at half-maximal effect). The note with it: CHO-K1 GR-EFC translocation, beta-gal luminescence, 2 h. An outline of the steps: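 CHO-K1 cells expressing nuclear EA and GR-ED fragments of b-gal; compounds titrated up to 46 uM final, 2 h at 37 C. GR nuclear translocation read as complemented b-gal luminescence after 1 h RT detection.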

Test [7] is described as follows: NFAT Signaling Pathway (AID 444).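 Also: carbachol stimulus at about its EC50 of 1 µM final; % is scaled to controls: 0 for no effect and ±100 for the full control effect.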 Particulars: Jurkat NFAT-bla M1, carbachol, beta-lactamase ratio, 5 h; at 38 µM (top of the series) unless noted. The procedure, abridged: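 Jurkat cells with NFAT-driven β-lactamase reporter and co-expressed M1 receptor, stimulated with carbachol (final 1 uM, ~EC50), compound titration, 5 h at 37 °C. CCF4 loaded 1 h at RT; 460/530 nm ratio gave %activity and AC50.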

Chain of Glucocorticoid receptor (Homo sapiens) (P04150 whole entry, looked up, the tested form may be a part): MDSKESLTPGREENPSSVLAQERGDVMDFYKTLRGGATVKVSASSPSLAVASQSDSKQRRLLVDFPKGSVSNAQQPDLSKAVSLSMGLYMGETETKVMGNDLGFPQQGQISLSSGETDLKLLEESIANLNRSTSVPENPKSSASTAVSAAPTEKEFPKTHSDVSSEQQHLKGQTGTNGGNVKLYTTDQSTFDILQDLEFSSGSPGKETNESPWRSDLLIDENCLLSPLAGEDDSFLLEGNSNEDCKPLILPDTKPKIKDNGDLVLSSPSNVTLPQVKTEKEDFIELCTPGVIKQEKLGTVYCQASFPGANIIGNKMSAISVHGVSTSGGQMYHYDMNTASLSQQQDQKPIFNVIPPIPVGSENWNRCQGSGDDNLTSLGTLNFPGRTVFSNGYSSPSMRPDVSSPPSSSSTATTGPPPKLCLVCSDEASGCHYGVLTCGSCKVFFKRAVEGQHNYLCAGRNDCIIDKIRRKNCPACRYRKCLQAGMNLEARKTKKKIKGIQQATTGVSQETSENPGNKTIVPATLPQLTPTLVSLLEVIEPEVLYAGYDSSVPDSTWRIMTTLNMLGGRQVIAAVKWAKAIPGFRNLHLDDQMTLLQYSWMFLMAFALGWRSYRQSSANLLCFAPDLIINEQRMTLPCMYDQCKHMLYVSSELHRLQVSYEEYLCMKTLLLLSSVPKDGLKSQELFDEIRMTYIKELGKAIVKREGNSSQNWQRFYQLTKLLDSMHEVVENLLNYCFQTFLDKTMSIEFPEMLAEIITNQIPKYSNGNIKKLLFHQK
Chain of Cytochrome P450 1A2 (Homo sapiens) (P05177 whole entry, looked up): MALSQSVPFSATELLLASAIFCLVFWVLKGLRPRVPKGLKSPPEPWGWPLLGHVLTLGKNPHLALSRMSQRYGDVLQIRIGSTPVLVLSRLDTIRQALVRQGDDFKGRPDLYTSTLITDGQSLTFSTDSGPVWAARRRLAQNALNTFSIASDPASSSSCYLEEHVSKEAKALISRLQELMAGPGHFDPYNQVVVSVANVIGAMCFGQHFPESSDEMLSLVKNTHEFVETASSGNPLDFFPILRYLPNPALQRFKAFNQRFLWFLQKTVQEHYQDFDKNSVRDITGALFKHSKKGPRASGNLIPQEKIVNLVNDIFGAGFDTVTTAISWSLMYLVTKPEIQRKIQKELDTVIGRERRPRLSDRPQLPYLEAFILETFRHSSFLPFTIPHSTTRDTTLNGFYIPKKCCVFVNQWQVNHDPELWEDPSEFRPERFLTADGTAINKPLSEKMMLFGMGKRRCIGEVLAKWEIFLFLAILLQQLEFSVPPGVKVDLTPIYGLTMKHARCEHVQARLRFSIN

Regarding `Cc1ccc(O)c(N=Nc2ccccc2)n1`, the activity change, negative = inhibition in test [1] (at 38 µM (top of the series)) is 17.2%. For the same molecule, the Potency in test [2] is 794 nM (active) and 158 nM (active); in test [4] it was over 46 µM. For the same molecule, in test [3] (at 38 µM (top of the series)), the activity, negative = inhibition was -4.23%. In test [5], the Potency entry was “inactive”.
Regarding `NC(=O)C(=O)O`, in test [1] (at 38 µM (top of the series)), the activity change, negative = inhibition is 0.648%. Besides, the Potency entry in test [2] and in test [5] was “inactive” throughout. The activity, negative = inhibition in test [3] (at 38 µM (top of the series)) is -1.18%. The Potency in test [4] and in test [6] was over 46 µM each time.
For the molecule `COc1ccc(/C=C/C(=O)Nc2ccccc2C(=O)O)cc1OC`, in test [1] (at 17.2 µM (top of the series)), the activity change, negative = inhibition was -28.6%. Further, the activity, negative = inhibition in test [3] (at 17.2 µM (top of the series)) is -24.7%. Besides, in test [4], the Potency was over 20.6 µM.
On to `O=S(=O)(c1cccc2c(I)cccc12)N1CCCNCC1`, for which the activity change, negative = inhibition in test [1] (at 38 µM (top of the series)) is 5.61%. The Potency in test [2] is 10 µM (active); in test [4], over 46 µM; in test [6], over 46 µM. The Potency result in test [5] is “inactive”.
For `O=C1C(SCCO)=C(SCCO)C(=O)c2ccccc21`, the activity change, negative = inhibition in test [1] (at 38 µM (top of the series)) is -104% (active). For the same molecule, the Potency in test [2] was 12.6 µM (active) and 631 nM (active); in test [4], over 46 µM. Also, the activity, negative = inhibition in test [3] (at 38 µM (top of the series)) was 134% (active). The Potency entry in test [5] is “inactive”.
Regarding `N#C/C(=C\c1ccc(O)c(O)c1)C(=O)c1ccc(O)c(O)c1`, in test [1] (at 38 µM (top of the series)), the activity change, negative = inhibition is -8.79%. Further, the Potency was 31.6 µM (active) in test [2], over 46 µM in test [4] and over 46 µM in test [6].
As for `CCOc1ccc2nc(S(N)(=O)=O)sc2c1`, the activity change, negative = inhibition in test [1] (at 17.2 µM (top of the series)) was 7.72%. For the same molecule, the activity, negative = inhibition in test [3] (at 17.2 µM (top of the series)) was 12.3%. Moreover, the Potency in test [4] was over 20.6 µM.
With `NCCCCC(=O)O`, the activity change, negative = inhibition in test [1] (at 38 µM (top of the series)) is -6.31%. Further, the Potency entry in test [2] and in test [5] was “inactive” in each case. For the same molecule, the activity, negative = inhibition in test [3] (at 38 µM (top of the series)) is 0.307%. The Potency in test [4] and in test [6] was over 46 µM in each case.
In the case of `OC[C@H]1O[C@@H](n2cnc3c(NC4CCCC4)ncnc32)[C@H](O)[C@@H]1O`, the activity change, negative = inhibition in test [1] (at 17.2 µM (top of the series)) was 4.32%; in test [7] it was 7.15% [at 17.2 µM]. Moreover, in test [3] (at 17.2 µM (top of the series)), the activity, negative = inhibition was 15.8%. For the same molecule, the Potency in test [4] is over 20.6 µM.
With `NCCNC(=O)c1ncsc1-c1cccc(F)c1`, the activity change, negative = inhibition in test [1] (at 38 µM (top of the series)) is 0.181%. In addition, the Potency in test [2] was 10 µM (active); in test [4], over 46 µM. The activity, negative = inhibition in test [3] (at 38 µM (top of the series)) is 3.48%. Moreover, in test [5], the Potency result was “inactive”.
Regarding `C[N+](C)(CCCCCC[N+](C)(C)CCCN1C(=O)c2cccc3cccc(c23)C1=O)CCCN1C(=O)c2cccc3cccc(c23)C1=O`, the activity change, negative = inhibition in test [1] (at 38 µM (top of the series)) is 14%. For the same molecule, the Potency entry in test [2] and in test [5] was “inactive” in each case. Moreover, the activity, negative = inhibition in test [3] (at 38 µM (top of the series)) is 0.109%. Further, the Potency in test [4] and in test [6] was over 46 µM in each case.
For `O=C(O)c1cc([N+](=O)[O-])ccc1NCCCc1ccccc1`, the activity change, negative = inhibition in test [1] (at 38 µM (top of the series)) is -8.1%. In addition, the Potency was 31.6 µM (active) in test [2], over 46 µM in test [4] and over 46 µM in test [6]. For the same molecule, in test [3] (at 38 µM (top of the series)), the activity, negative = inhibition is -16.2%. The Potency result in test [5] was “inactive”.
